# Laboratory results: PubChem BioAssay AID1159580 (chemical genetic matrix, 2015)
# The whole screen tested about 5,500 compounds, of which about 2,000 (36%) were called active. Roughly 18% stayed inconclusive and do not appear here. The list shows a part of the results. A number with no mark means an inactive call. No stated cut-off is given here; in the data, active means normalized growth mostly below about 0.91 (no sharp cut-off); inconclusive means no clear call, values can overlap the other calls; inactive means mostly above about 0.92.
# Assay: chemical genetic growth profiling, strain panel (AID 1159580);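 further: tested at 20 µM; growth read once vehicle control cultures reached saturation at 30 °C; 1 = growth at the plate median or of vehicle wells; lower values mean less growth of the strain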
# Settings: S. cerevisiae deletion strains, growth OD
smiles,measurement,setting,value
Cc1c(C)c(C)c(C(O)c2ccccc2)c(C)c1C (stereo unspecified),normalized growth,"locus YAR019C, strain CDC15, hits give low values",1
same,normalized growth,"locus YBL105C, strain PKC1, hits give low values",1.01
same,normalized growth,"locus YBR135W, strain CKS1, hits give low values",1
same,normalized growth,"locus YBR136W, strain MEC1, hits give low values",1
same,normalized growth,"locus YBR160W, strain CDC28, hits give low values",1.01
same,normalized growth,"locus YDL017W, strain CDC7, hits give low values",1.01
same,normalized growth,"locus YDL028C, strain MPS1, hits give low values",1
same,normalized growth,"locus YDL101C, strain DUN1, hits give low values",0.998
same,normalized growth,"locus YDL108W, strain KIN28, hits give low values",1.01
same,normalized growth,"locus YDL132W, strain cdc53, hits give low values",0.998
same,normalized growth,"locus YDL214C, strain PRR2, hits give low values",0.858
same,normalized growth,"locus YDR052C, strain DBF4, hits give low values",0.989
same,normalized growth,"locus YDR054C, strain cdc34, hits give low values",0.991
same,normalized growth,"locus YDR226W, strain ADK1, hits give low values",0.993
same,normalized growth,"locus YDR477W, strain SNF1, hits give low values",0.846
same,normalized growth,"locus YER123W, strain YCK3, hits give low values",0.786
same,normalized growth,"locus YER133W, strain GLC7, hits give low values",0.843
same,normalized growth,"locus YFL009W, strain cdc4, hits give low values",0.994
same,normalized growth,"locus YFL029C, strain CAK1, hits give low values",1
same,normalized growth,"locus YFR003C, strain YPI1, hits give low values",1
same,normalized growth,"locus YFR019W, strain FAB1, hits give low values",0.868
same,normalized growth,"locus YFR028C, strain CDC14, hits give low values",0.997
same,normalized growth,"locus YGR040W, strain KSS1, hits give low values",0.862
same,normalized growth,"locus YGR052W, strain FMP48, hits give low values",0.75
same,normalized growth,"locus YGR092W, strain DBF2, hits give low values",0.703
same,normalized growth,"locus YHR030C, strain SLT2, hits give low values",0.442 (active)
same,normalized growth,"locus YHR079C, strain IRE1, hits give low values",0.742
same,normalized growth,"locus YHR082C, strain KSP1, hits give low values",0.779
same,normalized growth,"locus YHR205W, strain SCH9, hits give low values",0.775
same,normalized growth,"locus YIL147C, strain SLN1, hits give low values",1.01
same,normalized growth,"locus YJL095W, strain BCK1, hits give low values",0.602
same,normalized growth,"locus YJL128C, strain PBS2, hits give low values",0.914
same,normalized growth,"locus YJL157C, strain FAR1, hits give low values",0.884
same,normalized growth,"locus YJR016C, strain ILV3, hits give low values",1
same,normalized growth,"locus YJR066W, strain TOR1 (second series), hits give low values",0.84
same,normalized growth,"locus YJR066W, strain TOR1, hits give low values",0.817
same,normalized growth,"locus YKL048C, strain ELM1, hits give low values",0.867
same,normalized growth,"locus YKL067W, strain YNK1, hits give low values",0.873
same,normalized growth,"locus YKL101W, strain HSL1, hits give low values",0.781
same,normalized growth,"locus YKL193C, strain SDS22, hits give low values",1
same,normalized growth,"locus YKL203C, strain TOR2, hits give low values",0.894
same,normalized growth,"locus YLR113W, strain HOG1, hits give low values",0.609 (active)
same,normalized growth,"locus YLR133W, strain CKI1, hits give low values",0.873
same,normalized growth,"locus YLR403W, strain SFP1, hits give low values",0.847
same,normalized growth,"locus YML070W, strain DAK1, hits give low values",0.75
same,normalized growth,"locus YMR001C, strain CDC5, hits give low values",1
same,normalized growth,"locus YMR205C, strain PFK2 (second series), hits give low values",0.849
same,normalized growth,"locus YMR277W, strain FCP1, hits give low values",1
same,normalized growth,"locus YNL006W, strain LST8, hits give low values",1.01
same,normalized growth,"locus YNL020C, strain ARK1, hits give low values",0.852
same,normalized growth,"locus YNL161W, strain CBK1, hits give low values",1
same,normalized growth,"locus YNL183C, strain NPR1, hits give low values",0.696
same,normalized growth,"locus YNL207W, strain RIO2, hits give low values",1
same,normalized growth,"locus YNL222W, strain SSU72, hits give low values",0.999
same,normalized growth,"locus YNL307C, strain MCK1 (second series), hits give low values",0.785
same,normalized growth,"locus YOL078W, strain AVO1, hits give low values",1
same,normalized growth,"locus YOL136C, strain PFK27, hits give low values",0.84
same,normalized growth,"locus YOR061W, strain CKA2, hits give low values",0.844
same,normalized growth,"locus YOR119C, strain RIO1, hits give low values",0.915
same,normalized growth,"locus YOR231W, strain MKK1, hits give low values",0.785
same,normalized growth,"locus YOR329C, strain SCD5, hits give low values",1
same,normalized growth,"locus YPL031C, strain PHO85, hits give low values",0.806
same,normalized growth,"locus YPL153C, strain RAD53, hits give low values",0.783
same,normalized growth,"locus YPL204W, strain HRR25, hits give low values",0.777
same,normalized growth,"locus YPL209C, strain IPL1, hits give low values",1
same,normalized growth,"locus YPL256C, strain CLN2, hits give low values",0.67 (active)
same,normalized growth,"locus YPR025C, strain CCL1, hits give low values",1.01
same,normalized growth,"locus YPR106W, strain ISR1, hits give low values",0.977
same,normalized growth,"locus YPR111W, strain DBF20, hits give low values",0.967
same,normalized growth,"strain NNK1, hits give low values",0.972
same,normalized growth,"strain TSCII, hits give low values",1
